The source of these data is ChEMBL document CHEMBL1961873, “Compounds: GSK PKIS; Assays: Nanosyn kinase panel” (2012).

In assay [1] the target is Rho-associated protein kinase 1 (Homo sapiens) (UniProt Q13464). The following applies: at 1 µM.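 Also: reported values are mean percent inhibition of ROCK1.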
The target of assay [2] is Rho-associated protein kinase 2 (Homo sapiens) (UniProt O75116). The following applies: at 0.1 µM.
Assay [3] has the same target. The note with it: at 1 µM.
The target in assay [4] is Ribosomal protein S6 kinase alpha-1 (Homo sapiens) (UniProt Q15418). The following applies: at 0.1 µM.
Assay [5] has the same target. The note with it: at 1 µM.
For assay [6], the target named is Ribosomal protein S6 kinase alpha-3 (Homo sapiens) (UniProt P51812). The note with it: at 0.1 µM.
Assay [7] has the same target. The following applies: at 1 µM.
In assay [8] the target is Ribosomal protein S6 kinase alpha-2 (Homo sapiens) (UniProt Q15349). The following applies: at 0.1 µM.
Assay [9] shares this target. The note with it: at 1 µM.
For assay [10], the target named is Ribosomal protein S6 kinase alpha-6 (Homo sapiens) (UniProt Q9UK32). The following applies: at 0.1 µM.
Assay [11] has the same target. The note with it: at 1 µM.
Assay [12] has as its target T1, Serine/threonine-protein kinase Sgk1 (Homo sapiens) (UniProt O00141).
T1 sequence (whole entry): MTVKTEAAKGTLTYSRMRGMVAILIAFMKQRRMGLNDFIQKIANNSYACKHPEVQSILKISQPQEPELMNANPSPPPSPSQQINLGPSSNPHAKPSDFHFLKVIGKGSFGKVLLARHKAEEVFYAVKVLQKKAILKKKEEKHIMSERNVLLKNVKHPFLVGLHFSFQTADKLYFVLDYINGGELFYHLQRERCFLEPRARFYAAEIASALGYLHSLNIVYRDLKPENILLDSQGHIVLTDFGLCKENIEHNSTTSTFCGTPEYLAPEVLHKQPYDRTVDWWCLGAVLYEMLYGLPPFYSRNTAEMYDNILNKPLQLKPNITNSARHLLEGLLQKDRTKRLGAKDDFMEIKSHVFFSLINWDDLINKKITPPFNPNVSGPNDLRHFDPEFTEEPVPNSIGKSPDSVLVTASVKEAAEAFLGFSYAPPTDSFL
The note with it: at 0.1 µM.

The target of assay [13] is T1, Serine/threonine-protein kinase Sgk1 (Homo sapiens). The note with it: at 1 µM.
Assay [14] concerns the target T2, Serine/threonine-protein kinase Sgk2 (Homo sapiens) (UniProt Q9HBY8).
T2 sequence (whole entry): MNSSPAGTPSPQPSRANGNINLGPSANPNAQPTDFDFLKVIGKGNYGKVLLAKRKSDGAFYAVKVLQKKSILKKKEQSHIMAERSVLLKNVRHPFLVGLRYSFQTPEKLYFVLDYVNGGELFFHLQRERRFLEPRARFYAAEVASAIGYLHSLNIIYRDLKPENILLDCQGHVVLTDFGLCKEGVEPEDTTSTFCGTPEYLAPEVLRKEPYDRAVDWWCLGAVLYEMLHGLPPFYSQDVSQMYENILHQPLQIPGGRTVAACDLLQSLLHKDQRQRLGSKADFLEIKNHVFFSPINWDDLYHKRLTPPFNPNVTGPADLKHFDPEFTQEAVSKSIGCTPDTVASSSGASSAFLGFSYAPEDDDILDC
The note with it: at 0.1 µM.

The target of assay [15] is T2, Serine/threonine-protein kinase Sgk2 (Homo sapiens). The following applies: at 1 µM.
Assay [16] has as its target T3, Serine/threonine-protein kinase Sgk3 (Homo sapiens) (UniProt Q96BR1).
T3 sequence (whole entry): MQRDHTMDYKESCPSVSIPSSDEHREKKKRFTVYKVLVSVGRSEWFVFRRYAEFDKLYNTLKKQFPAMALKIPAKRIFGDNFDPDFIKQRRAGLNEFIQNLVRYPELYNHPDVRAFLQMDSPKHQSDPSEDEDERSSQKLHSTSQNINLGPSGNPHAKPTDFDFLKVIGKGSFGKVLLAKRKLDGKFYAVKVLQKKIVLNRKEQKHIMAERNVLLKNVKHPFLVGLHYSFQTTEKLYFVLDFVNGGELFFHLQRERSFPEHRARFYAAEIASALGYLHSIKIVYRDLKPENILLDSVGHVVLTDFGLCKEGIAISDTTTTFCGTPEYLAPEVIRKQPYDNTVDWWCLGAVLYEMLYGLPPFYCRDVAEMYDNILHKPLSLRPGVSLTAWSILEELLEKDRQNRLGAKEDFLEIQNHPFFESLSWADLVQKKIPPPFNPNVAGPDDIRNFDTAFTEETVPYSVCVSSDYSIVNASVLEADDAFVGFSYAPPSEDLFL
The note with it: at 0.1 µM.

Assay [17] deals with T3, Serine/threonine-protein kinase Sgk3 (Homo sapiens). The following applies: at 1 µM.
The target in assay [18] is 5'-AMP-activated protein kinase catalytic subunit alpha-1 (Homo sapiens) (UniProt Q13131). The following applies: at 0.1 µM.
Assay [19] has the same target. The note with it: at 1 µM.
For assay [20], the target named is 5'-AMP-activated protein kinase catalytic subunit alpha-2 (Homo sapiens) (UniProt P54646). The following applies: at 0.1 µM.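 Also: mean inhibition measured on the AMPK complex of alpha2, beta1 and gamma1 subunits.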

Chain of Ribosomal protein S6 kinase alpha-3 (Homo sapiens) (P51812 whole entry): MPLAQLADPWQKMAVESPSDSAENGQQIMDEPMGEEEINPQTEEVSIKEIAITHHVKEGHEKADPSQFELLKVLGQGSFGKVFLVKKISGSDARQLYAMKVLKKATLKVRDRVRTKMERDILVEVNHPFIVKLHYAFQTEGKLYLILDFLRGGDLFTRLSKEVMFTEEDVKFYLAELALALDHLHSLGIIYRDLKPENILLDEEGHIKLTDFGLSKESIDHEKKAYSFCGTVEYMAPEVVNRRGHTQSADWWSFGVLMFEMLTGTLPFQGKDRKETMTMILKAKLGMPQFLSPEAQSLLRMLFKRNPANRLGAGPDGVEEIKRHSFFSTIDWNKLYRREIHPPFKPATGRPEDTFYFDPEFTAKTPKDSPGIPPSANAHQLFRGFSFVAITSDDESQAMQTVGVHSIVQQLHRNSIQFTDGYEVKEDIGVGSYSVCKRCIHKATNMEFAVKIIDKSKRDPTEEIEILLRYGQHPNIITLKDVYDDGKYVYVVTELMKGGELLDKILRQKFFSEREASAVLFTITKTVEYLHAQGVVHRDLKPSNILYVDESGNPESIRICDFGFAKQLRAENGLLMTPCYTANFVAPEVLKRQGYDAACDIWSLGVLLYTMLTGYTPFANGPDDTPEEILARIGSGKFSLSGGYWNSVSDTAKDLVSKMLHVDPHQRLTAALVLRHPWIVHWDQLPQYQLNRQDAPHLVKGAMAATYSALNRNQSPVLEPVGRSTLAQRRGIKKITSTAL
Chain of Ribosomal protein S6 kinase alpha-6 (Homo sapiens) (Q9UK32 whole entry): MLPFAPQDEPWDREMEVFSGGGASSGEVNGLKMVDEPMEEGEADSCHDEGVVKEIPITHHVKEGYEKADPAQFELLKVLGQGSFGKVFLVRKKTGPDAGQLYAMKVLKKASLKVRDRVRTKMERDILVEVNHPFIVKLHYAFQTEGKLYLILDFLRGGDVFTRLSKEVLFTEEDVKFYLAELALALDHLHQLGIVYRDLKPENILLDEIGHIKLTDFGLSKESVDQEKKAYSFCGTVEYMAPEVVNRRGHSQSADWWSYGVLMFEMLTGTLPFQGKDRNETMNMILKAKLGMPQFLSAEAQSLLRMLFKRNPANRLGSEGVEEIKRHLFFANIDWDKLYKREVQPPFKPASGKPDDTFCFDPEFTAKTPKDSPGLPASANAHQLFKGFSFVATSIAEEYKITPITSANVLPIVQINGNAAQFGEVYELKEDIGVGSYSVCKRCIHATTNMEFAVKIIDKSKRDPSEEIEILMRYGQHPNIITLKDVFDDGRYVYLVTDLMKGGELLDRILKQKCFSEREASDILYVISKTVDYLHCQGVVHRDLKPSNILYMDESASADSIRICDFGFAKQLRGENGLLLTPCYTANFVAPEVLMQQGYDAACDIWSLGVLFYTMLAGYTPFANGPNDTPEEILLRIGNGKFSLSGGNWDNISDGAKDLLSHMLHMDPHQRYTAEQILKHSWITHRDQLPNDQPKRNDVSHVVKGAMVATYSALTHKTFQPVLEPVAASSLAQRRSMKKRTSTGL
Chain of Rho-associated protein kinase 2 (Homo sapiens) (O75116 whole entry, looked up): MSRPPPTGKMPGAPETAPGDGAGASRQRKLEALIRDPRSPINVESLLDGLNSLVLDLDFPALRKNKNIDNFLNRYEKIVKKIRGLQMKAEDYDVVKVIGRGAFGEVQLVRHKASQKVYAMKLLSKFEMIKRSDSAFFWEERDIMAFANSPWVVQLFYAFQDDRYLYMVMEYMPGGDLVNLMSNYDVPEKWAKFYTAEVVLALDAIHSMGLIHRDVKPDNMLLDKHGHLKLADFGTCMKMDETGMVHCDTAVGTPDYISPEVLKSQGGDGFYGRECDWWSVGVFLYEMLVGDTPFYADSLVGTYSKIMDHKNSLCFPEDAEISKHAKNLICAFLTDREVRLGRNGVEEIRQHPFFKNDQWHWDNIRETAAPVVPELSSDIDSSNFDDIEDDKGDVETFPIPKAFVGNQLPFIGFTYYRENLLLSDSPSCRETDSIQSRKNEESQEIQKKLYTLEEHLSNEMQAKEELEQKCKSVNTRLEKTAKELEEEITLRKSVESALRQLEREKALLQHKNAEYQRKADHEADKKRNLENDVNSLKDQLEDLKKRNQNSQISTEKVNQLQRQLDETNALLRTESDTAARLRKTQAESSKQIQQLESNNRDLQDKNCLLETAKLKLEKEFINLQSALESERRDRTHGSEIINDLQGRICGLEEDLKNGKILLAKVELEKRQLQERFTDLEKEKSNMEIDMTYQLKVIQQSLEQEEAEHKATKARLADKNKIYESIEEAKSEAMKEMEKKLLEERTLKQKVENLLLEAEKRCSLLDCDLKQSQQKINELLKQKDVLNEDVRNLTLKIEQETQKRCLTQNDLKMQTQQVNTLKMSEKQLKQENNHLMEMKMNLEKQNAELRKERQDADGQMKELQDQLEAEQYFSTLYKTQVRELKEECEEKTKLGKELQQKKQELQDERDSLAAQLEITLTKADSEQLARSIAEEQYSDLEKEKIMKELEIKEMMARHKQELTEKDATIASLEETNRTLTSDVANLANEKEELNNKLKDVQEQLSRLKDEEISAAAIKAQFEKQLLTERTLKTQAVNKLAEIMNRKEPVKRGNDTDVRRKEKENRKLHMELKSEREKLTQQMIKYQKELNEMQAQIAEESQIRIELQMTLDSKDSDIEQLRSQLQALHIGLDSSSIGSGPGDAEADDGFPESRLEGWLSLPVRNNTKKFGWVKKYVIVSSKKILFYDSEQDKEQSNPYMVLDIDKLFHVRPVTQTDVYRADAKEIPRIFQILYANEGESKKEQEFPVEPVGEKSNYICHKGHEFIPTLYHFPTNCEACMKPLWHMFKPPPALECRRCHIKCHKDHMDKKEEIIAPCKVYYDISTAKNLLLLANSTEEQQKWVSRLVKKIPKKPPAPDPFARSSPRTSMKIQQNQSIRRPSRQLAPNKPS
Chain of Rho-associated protein kinase 1 (Homo sapiens) (Q13464 2-1354 limits assumed): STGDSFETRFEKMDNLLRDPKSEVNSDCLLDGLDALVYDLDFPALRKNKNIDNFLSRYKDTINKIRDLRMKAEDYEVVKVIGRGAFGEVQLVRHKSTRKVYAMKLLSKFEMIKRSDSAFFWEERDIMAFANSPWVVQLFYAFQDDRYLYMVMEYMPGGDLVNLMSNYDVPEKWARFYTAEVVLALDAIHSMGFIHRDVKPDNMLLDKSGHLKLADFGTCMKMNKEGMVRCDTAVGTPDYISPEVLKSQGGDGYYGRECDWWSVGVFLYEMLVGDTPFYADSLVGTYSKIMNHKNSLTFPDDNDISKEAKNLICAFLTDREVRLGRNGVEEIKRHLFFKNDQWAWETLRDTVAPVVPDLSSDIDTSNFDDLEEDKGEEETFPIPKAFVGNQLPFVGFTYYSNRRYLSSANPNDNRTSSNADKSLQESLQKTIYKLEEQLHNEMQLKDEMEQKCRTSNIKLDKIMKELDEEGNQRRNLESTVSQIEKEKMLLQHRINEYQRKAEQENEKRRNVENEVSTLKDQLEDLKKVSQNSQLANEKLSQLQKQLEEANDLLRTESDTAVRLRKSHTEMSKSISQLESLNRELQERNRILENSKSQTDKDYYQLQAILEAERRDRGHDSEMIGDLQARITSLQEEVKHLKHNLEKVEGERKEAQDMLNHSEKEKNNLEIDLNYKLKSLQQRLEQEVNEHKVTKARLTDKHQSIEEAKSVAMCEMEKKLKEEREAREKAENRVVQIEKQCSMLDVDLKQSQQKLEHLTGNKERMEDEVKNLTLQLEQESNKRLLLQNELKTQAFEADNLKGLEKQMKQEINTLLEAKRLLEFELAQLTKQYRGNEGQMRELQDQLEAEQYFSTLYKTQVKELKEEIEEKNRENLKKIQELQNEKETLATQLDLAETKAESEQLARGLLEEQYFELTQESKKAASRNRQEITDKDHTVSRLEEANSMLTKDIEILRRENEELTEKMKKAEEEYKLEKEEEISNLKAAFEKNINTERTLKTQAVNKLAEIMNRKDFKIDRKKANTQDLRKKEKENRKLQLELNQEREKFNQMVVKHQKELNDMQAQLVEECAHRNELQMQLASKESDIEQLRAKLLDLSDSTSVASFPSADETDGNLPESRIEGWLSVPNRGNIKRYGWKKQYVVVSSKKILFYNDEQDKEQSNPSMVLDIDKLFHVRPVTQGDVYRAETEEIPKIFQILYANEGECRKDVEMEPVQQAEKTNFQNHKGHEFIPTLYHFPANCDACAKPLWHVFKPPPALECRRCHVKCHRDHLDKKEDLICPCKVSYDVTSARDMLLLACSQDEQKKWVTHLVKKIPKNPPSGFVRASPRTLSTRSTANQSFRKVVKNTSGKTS
Chain of Ribosomal protein S6 kinase alpha-2 (Homo sapiens) (Q15349 whole entry): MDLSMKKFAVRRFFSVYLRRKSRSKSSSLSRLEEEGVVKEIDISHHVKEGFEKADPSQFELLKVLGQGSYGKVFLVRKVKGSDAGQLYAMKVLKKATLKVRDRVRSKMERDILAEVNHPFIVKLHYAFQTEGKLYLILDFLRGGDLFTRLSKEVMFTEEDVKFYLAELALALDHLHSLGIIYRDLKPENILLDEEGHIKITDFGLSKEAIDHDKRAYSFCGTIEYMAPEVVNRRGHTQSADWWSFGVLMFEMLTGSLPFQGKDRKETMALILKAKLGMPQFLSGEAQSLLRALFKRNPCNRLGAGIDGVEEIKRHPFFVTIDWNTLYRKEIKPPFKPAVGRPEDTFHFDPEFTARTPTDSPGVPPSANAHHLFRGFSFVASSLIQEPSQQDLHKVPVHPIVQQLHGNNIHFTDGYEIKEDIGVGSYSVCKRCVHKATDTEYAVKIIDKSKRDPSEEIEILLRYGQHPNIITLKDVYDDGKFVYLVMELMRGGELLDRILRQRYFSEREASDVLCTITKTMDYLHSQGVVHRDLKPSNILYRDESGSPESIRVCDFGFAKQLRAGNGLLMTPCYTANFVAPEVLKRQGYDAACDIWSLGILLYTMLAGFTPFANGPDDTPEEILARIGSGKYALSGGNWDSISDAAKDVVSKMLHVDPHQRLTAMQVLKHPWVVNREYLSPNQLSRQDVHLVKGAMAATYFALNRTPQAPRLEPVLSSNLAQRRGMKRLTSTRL

Broadly, the inhibition is the relative decrease from the control value, in per cent. On to `O=C1NC(=O)C(c2ccc(Cl)cc2)=C1Nc1ccc(Cl)c(C(=O)O)c1`, for which the inhibition in assay [1] was 1.07%; in [2] it was -1.68%; in assay [3], -2.33%; in [4], -0.77%; in [5], -0.61%; in [6], -1.11%. Further, the inhibition in [7] was -1.86%; in [8] it was -1.33%; in assay [9], -1.11%; in [10], -1.33%; in assay [11] it was -1.03%; in assay [12], 1.08%. Further, the inhibition is -1.96% in assay [13]; -3.55% in assay [14]; -0.77% in [15]; -1.08% in assay [16]; -4.32% in assay [17]; -0.6% in assay [18]. Moreover, the figures for the inhibition in assay [19] and in assay [20] were -0.54% and 0.26%, respectively.

For `COc1cc2c(cc1Nc1nc(N3CCc4ccccc43)c3cc[nH]c3n1)N(C(=O)CN(C)C)CC2`, the inhibition in assay [1] is 1.14%; in [2], 0.55%; in assay [3], -1.46%; in assay [4] it was 0.16%; in assay [5] it was 0.41%; in [6], 0.21%. Further, the inhibition was -1.32% in assay [7]; 0.86% in assay [8]; 0.48% in [9]; 1.57% in [10]; 0.95% in [11]; 0.53% in assay [12]. For the same molecule, the inhibition is 1.07% in assay [13]; -0.51% in assay [14]; 2.34% in assay [15]; 1.69% in assay [16]; -0.59% in assay [17]; 2.03% in assay [18]. Also, the figures for the inhibition in assay [19] and in assay [20] were 0.36% and -1.68%, respectively.

`CC1=C(C(=O)Nc2ccc3[nH]ncc3c2)C(c2ccc3ccccc3c2)CC(=O)N1` (stereo not drawn): the inhibition was found to be 77% in assay [2]; 84.2% in [3]; 3.94% in [4]; 26.4% in assay [5]; 2.4% in assay [6]; 21.3% in assay [7]. The inhibition in assay [8] is 2.26%; in [9] it was 13.7%; in assay [10], 1.04%; in assay [11], 7.45%; in assay [12], 2.12%; in [13], 7.38%. Further, the inhibition stood at 3% in assay [14]; 16.6% in assay [15]; 1.33% in assay [16]; 10.3% in assay [17]; 7.34% in assay [18]; 41% in assay [19]. In [20], the inhibition amounted to 2.46%.

With `CCn1c(-c2nonc2N)nc2c(N3CCCC3)nccc21`, the inhibition was determined as 22.2% in assay [1]; 3.86% in [2]; 30.6% in assay [3]; 0.29% in [4]; 7.82% in assay [5]; 0.44% in assay [6]. Also, the inhibition in assay [7] was 4.5%; in assay [8], -0.11%; in assay [9], 7.05%; in assay [10] it was -0.21%; in [11], -0.13%; in [12], 0.28%. Also, the inhibition is -1.03% in assay [13]; -2.98% in assay [14]; 2.83% in [15]; -0.79% in assay [16]; -0.02% in assay [17]; -0.36% in [18]. Besides, the figures for the inhibition in [19] and in [20] were 0.11% and -8%, respectively.

Turning to `COC(=O)Nc1nc2cc(Oc3ccc(NC(=O)Nc4cccc(C(=O)O)c4)cc3)ccc2[nH]1`, the inhibition in [1] came to 1.55%; in assay [2], 2.14%; in [3] it was 5.7%; in [4], 1.21%; in assay [5], 2.55%; in assay [6], 1.11%. Further, the inhibition in [7] was 1.31%; in assay [8] it was 0.86%; in assay [9] it was 2%; in [10], 0.08%; in assay [11], 1.45%; in [12] it was 1.3%. Besides, the inhibition is 1.96% in [13]; 1.67% in [14]; 1.89% in assay [15]; -2.29% in assay [16]; 2.6% in [17]; 1.04% in assay [18]. Moreover, the inhibition in [19] was 4.37%; in [20], -4.37%.

For the molecule `CCn1c(-c2nonc2N)nc2cncc(C(=O)N3CCNCC3)c21`, the inhibition was 3.45% in assay [2]; 4.33% in assay [3]; 1.84% in assay [4]; 3.1% in [5]; 0.8% in assay [6]; -0.05% in [7]. The inhibition came to 3.17% in assay [8]; 3.01% in assay [9]; 1.32% in assay [10]; 2.55% in assay [11]; 1.92% in assay [12]; 4.77% in assay [13]. Besides, the inhibition in assay [14] is 3.56%; in [15], 4.56%; in assay [16], 5.25%; in assay [17], 6.39%; in [18], 3.24%; in assay [19], 4.88%. Besides, the inhibition in assay [20] amounted to 8.15%.

`COc1ccc(-c2nn3ncccc3c2-c2ccnc(Nc3ccc(Cl)c(C(F)(F)F)c3)n2)cc1`: the inhibition in assay [1] came to 0.16%; in assay [2], 0.42%; in [3], 5.75%; in assay [4], 1.97%; in assay [5], 4.11%; in assay [6], 1.72%. The inhibition in [7] was determined as 3.67%; in assay [8], 0.41%; in assay [9], 2.22%; in assay [10] it was 0.23%; in [11], 0.85%; in assay [12] it was 1.68%. For the same molecule, the inhibition in assay [13] is 4.61%; in assay [14], -2.66%; in assay [15] it was 0.76%; in [16], 2.3%; in assay [17] it was 2.89%; in assay [18], 2.31%. Moreover, the inhibition in assay [19] was found to be 2.56%; in assay [20], 0.17%.
